The text below walks through data of PubChem BioAssay.

Test [1] concerns the target Nuclear receptor coactivator 1 (Homo sapiens) (UniProt Q15788). Nature of the test: NCOA1 GAL4-fusion reporter inhibition – cell-based, luminescence, quadruplicate, confirmation (AID 588820;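 active = mean inhibition above 46.68%, the untreated control wells mean plus 3 SD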;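 note: 0% = DMSO wells and 100% = gossypol 36 µM treated wells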). The following applies: HEK293 GAL4-SRC1 luciferase reporter, at 3.6 µM, stronger effect = higher value.
Test [2] is described as follows: repression of VP16-driven luciferase reporter – cell-based, luminescence, high throughput, counter-screen for SRC1 inhibitor project (AID 588824). The following applies: cell-based VP16 transactivation luciferase luminescence; at 3.6 µM; stronger effect = higher value. (In general: In a reporter assay the amount or activity of a reporter protein is the signal.)

Structures are written as SMILES. Values without a mark were called inactive. Active and inactive are the calls of the source. Cut-off read from the data, not from the text of the source, unless noted: active = inhibition above about 25%; inactive = the rest.

Chain of Nuclear receptor coactivator 1 (Homo sapiens) (Q15788 whole entry, looked up, the tested form may be a part): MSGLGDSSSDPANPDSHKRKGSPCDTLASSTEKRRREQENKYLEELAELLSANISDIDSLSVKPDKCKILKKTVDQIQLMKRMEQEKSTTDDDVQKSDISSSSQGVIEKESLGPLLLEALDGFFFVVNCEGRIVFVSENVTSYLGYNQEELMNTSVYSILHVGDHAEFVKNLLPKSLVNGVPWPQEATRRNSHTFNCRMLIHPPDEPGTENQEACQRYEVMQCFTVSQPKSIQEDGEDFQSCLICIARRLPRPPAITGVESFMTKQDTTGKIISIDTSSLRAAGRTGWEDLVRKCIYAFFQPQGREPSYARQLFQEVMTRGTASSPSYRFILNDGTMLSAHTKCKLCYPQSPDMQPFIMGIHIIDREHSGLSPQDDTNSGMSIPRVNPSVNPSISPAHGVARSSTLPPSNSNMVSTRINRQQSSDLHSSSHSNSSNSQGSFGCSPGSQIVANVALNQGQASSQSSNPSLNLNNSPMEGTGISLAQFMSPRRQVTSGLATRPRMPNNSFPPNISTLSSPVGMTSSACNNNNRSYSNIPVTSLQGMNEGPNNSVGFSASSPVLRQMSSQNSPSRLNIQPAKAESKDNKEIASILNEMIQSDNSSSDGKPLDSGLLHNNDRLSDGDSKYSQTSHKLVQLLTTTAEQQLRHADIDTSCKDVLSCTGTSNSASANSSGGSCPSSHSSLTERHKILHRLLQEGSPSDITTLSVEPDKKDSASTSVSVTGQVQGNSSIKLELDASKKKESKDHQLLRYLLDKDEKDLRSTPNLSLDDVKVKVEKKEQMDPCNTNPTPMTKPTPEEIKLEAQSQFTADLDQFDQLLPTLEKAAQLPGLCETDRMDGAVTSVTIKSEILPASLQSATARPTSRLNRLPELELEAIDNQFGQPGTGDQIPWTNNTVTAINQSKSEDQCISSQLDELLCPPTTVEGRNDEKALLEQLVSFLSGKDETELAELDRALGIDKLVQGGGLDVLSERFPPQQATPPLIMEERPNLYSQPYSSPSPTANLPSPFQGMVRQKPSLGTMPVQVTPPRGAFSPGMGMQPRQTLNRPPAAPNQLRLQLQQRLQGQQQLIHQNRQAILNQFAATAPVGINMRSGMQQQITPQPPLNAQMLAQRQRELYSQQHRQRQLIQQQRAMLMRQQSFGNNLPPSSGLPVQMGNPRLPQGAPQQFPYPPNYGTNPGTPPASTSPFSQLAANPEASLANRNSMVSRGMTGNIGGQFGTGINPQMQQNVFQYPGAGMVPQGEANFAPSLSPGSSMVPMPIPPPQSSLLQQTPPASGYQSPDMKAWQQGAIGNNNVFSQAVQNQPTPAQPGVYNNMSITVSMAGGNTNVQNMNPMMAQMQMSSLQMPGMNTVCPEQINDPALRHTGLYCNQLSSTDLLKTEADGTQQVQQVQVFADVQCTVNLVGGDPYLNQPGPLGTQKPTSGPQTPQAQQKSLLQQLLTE

With `Cc1ccccc1CN1CCN(C(=O)CC(C)C)CC1`, the inhibition in test [1] was -18.4%; in test [2], -7.73%.
For `CCN(CC(=O)Nc1c(F)cccc1F)C(=O)/C=C/c1ccc(S(=O)(=O)N2CCCCCC2)cc1`, in that order: -10.1% and 6.23%.
Consider `CCCc1cc(-c2ccc(O)c(OCC)c2)c(C#N)c(N)n1`, for which the values for the inhibition in test [1] and in test [2] were -3.92% and -2.24%, respectively.
For `O=C(NCCS(=O)(=O)N1CCN(c2cccc(Cl)c2)CC1)C1CC1`, in that order: -3.41% and 18.9%.
For the molecule `CCOC(=O)CNC(c1ccccc1)c1cc(Br)ccc1NC(C)=O` (centres undefined), the results for the inhibition in test [1] and in test [2] were -0.66% and 4.71%, respectively.
As to `CC(O)(c1ccccc1)c1nc(-c2cccc(C#N)c2)cs1` (centres undefined), the inhibition in test [1] was -22.4%; in test [2], -4.39%.
With `Cc1cc(C)nc(/N=C(\N)Nc2ccc(CC(=O)OC(C)C)cc2)n1`, the inhibition is -11.9% in test [1] and 16.6% in test [2].
In the case of `CCN1CCN(c2ccc(S(=O)(=O)N3CCCCC3)cc2NC(=O)/C=C/c2cc(OC)ccc2OC)CC1`, the inhibition in test [1] is -0.69%; in test [2], 7.17%.
Take `CCc1ccc2oc(=O)cc(CN3CCN(Cc4ccccc4)CC3)c2c1`: the results for the inhibition in test [1] and in test [2] were -7.76% and 2.82%, respectively.
For `Cc1ccccc1C(OCC(O)CN1CCN(CCO)CC1)c1ccccc1` (centres undefined), in that order: -13.1% and 3.65%.
For `CC(=O)Nc1sc2c(c1-c1nc3ccccc3s1)CCN(C(C)C)C2`, in that order: -147% and 59.3% (active).
Turning to `COc1cccc(NC(=O)CN(C)CC(=O)Nc2ccc(Cl)cc2[N+](=O)[O-])c1`, the inhibition was 26.6% in test [1] and 14.7% in test [2].

As usually defined, the inhibition is the drop in the measured response relative to a control, in per cent.
